Compounds with a hit are over-represented: about 2.8% of the library has one in this group of screens.
PP1 counter – PP1-alpha phosphatase inhibitors, primary screen, counter-screen for PP5 inhibitor project, biochemical, fluorescence, OMFP substrate, single point. actives 0.9% (n = 320,000). purified PP1alpha. inhibition, % at 6.7 µM. AID 2235, 2010. Serine/threonine-protein phosphatase PP1-alpha catalytic subunit (Homo sapiens), P62136;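 active = inhibition above the mean inhibition of all tested compounds plus 3 SD, computed separately for each screening campaign, cut at about 15% in these data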
PG9 binder – binders of HIV-1 gp120 antibody PG9, primary screen, biochemical, TR-FRET | actives 0.43% (n = 360,000) | HIV-1 gp120 / PG9 antibody interaction | AID 624416, 2012 | inhibition, % at 6.7 µM | TR-FRET gp120-PG9 antibody binding; in the data active = inhibition above about 8.5%
PP5 inh – PP5 phosphatase inhibitors, primary screen, biochemical, fluorescence; Serine/threonine-protein phosphatase 5 (Homo sapiens), P53041; inhibition, % at 6.7 µM; purified PP5c, OMFP substrate fluorescence; actives 0.18% (n = 320,000);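 active = inhibition above the campaign's mean inhibition across all tested compounds plus 3 SD, cut at about 9.5% in these data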;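 also: 0% = DMSO only and 100% = 100 µM cantharidin control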
KLK7 zymogen act – proKLK7 zymogen activators, primary screen, biochemical, fluorescence intensity; purified proKLK7, EDANS-DABCYL substrate fluorescence; 100% is mature enzyme control, 0% vehicle; activation, % at 7 µM; actives 0.9% (n = 370,000);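 active = activation above the mean of all tested compounds plus 3 SD, computed per campaign excluding outliers beyond control limits, cut at about 13% in these data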
Target sequence (P49862 whole entry, looked up): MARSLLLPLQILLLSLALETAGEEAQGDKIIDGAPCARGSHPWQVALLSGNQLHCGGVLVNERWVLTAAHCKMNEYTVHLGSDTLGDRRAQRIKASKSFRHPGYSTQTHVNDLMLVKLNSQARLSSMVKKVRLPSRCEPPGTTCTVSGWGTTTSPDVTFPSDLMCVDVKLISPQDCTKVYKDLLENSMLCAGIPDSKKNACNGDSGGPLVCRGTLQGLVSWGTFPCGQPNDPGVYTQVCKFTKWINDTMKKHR
JMJD2C inh – inhibitors of GASC-1 histone demethylase, primary screen, biochemical, fluorescence, DELFIA europium; GST-JMJD2C(1-420) H3K9me3 demethylation; inhibition, % at 2.35 µM; actives 0.069% (n = 330,000); Lysine-specific demethylase 4C (Homo sapiens), Q9H3R0;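 active = more than half of a compound's replicate wells show inhibition beyond 50%, single wells judged on their own value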;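 also: signal counts dimethyl H3K9 product captured on neutravidin plate; 0% = median of DMSO wells and 100% = 0.3 times that DMSO median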
Target sequence (Q9H3R0 1-420 limits assumed): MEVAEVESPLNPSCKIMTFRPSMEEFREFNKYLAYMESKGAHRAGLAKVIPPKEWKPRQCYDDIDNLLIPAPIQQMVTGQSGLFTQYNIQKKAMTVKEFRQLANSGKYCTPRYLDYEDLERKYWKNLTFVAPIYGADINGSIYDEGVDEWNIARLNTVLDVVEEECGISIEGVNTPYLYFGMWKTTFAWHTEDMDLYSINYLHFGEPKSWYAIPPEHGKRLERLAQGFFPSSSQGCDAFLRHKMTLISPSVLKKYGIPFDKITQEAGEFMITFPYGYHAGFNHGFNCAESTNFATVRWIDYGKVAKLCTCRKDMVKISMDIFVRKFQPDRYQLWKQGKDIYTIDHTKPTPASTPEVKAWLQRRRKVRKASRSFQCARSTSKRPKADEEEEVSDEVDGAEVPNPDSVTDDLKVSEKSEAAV
NR1D1 modulator – modulators of Rev-erb alpha DNA binding, primary screen, biochemical, FITC-DNA, fluorescence polarization, uHTS | AID 1259318, 2017 | Nuclear receptor subfamily 1 group D member 1 (Homo sapiens), P20393 | actives 0.79% (n = 370,000) | activity, % at 10 µM | Rev-erbα–FITC-DNA binding, 90 min;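 active = activity above about 14%, limit read from the data; passing the limit was not always enough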;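 also: 0% = DMSO wells with 35 nM protein and 100% = DMSO wells with 750 nM protein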
NR1D1 mod conf – modulators of Rev-erb alpha DNA binding, confirmation, biochemical, FITC-DNA, fluorescence polarization, single point; activation, % at 25 µM; shares compounds with NR1D1 modulator; actives 61% (n = 3,000); 90 min;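 active = activation at or above a set limit, or at least 3 SD above the negative control mean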;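 also: 0% = 35 nM protein with DMSO and 100% = 750 nM protein high control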
RORg counter – modulation of RORgamma DNA binding, dose response, counter-screen for Rev-erb alpha modulator project, biochemical, fluorescence polarization, FITC-DNA; purified RORgamma protein-FITC-DNA binding; IC50, µM; actives 8% (n = 910); AID 1259320, 2017; shares compounds with NR1D1 modulator;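 active = Compounds whose fitted half-maximal concentration for disrupting protein-DNA binding is below 10 micromolar; the record names Rev-erb in its text, so the target is in doubt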
Active calls of the source: *; i = inactive; ? = inconclusive; . = no result given.

SMILES | PP1 counter | PG9 binder | PP5 inh | KLK7 zymogen act | JMJD2C inh | NR1D1 modulator | NR1D1 mod conf | others
CCOC(=O)[C@]12CCCC=C1N(CCCOC)C(=O)[C@@H]2CC(=O)NCc1cccc2ccccc12 | . | . | . | 1 | . | 1 | .
NC(=O)CSc1nc(O)cc(=O)n1-c1ccccc1 | -3 | -3 | -1 | 0 | 4 | 3 | .
CC(=O)NN1C(=O)c2ccccc2NC1c1ccc(N(C)C)cc1 (centres undefined) | -6 | -3 | 0 | 8 | -8 | 3 | .
CN1OC[C@@H]2CN3C(=Nc4cc(C(F)(F)F)cc(C(F)(F)F)c4)Sc4ccccc4[C@@H]3C[C@@H]21 | . | -1 | . | 1 | . | 0 | .
CC(C)CSc1nnc2c3ccccc3n(C)c2n1 | 2 | -3 | -2 | 0 | 8 | 20* | 15
Cn1c(C(=O)NCc2cccs2)cc2c(=O)n(C)c3ccccc3c21 | 4 | -1 | 0 | 0 | -1 | 33* | 18*
Cc1nn(-c2ccccc2)c(=O)c2ccccc12 | -5 | -3 | 0 | 0 | 1 | 2 | .
Cc1ccc(-c2nc3c(c(=O)c4ccccc4n3C)c(=O)n2-c2ccccc2)cc1 | -3 | 2 | 2 | 1 | 0 | 26* | 19*
Cc1ccc2nc(NC(=O)c3ccc(OCC4CCCO4)cc3)sc2c1 (centres undefined) | -2 | -2 | 5 | -6 | -2 | 31* | 14
Cc1cccn2c(=O)c3cc(C(=O)NC4CCS(=O)(=O)C4)n(Cc4ccccc4)c3nc12 (centres undefined) | 4 | 4 | 2 | -23 | 11 | 44* | 14
O=c1c(=O)n2c(nn1Cc1ccc(F)cc1)sc1ccccc12 | 0 | 1 | 0 | 0 | -3 | 33* | 20*
CCc1nc(SCC(=O)NCCc2ccccc2)c2oc3ccccc3c2n1 | -1 | -3 | 0 | -1 | 5 | 62* | 69* | RORg counter=>40
COc1ccc(-c2cc(C3CC3)nc(SCC(=O)c3cccs3)c2C#N)cc1 | 0 | 0 | -1 | -3 | -8 | 88* | 110* | RORg counter=>40
COC(=O)[C@H]1C[C@@]2(C)c3ccccc3N(C(=O)OC(C)(C)C)[C@H]2N1C(=O)OC(C)(C)C | . | . | . | 0 | . | 0 | .
COC(=O)c1c(-c2cccnc2)csc1NC(=O)c1ccc2c(c1)OCO2 | -2 | -22 | 1 | 0 | -22 | 20* | -8
COc1cc(OC)cc(-c2c(-c3cccs3)c3cc(-c4ccc(N(C)C)nc4)ccc3n2C)c1 | -4 | 1 | 3 | -2 | 4 | 24* | 1
CCCCOc1cccc(C2C(C(=O)c3ccc(C)o3)=C(O)C(=O)N2c2nnc(C)s2)c1 (centres undefined) | . | 0 | . | 1 | -43 | 18* | 18*
COc1cccc(N2CC(C(=O)Nc3nnc(SCC(=O)c4ccccc4)s3)CC2=O)c1 (centres undefined) | 10 | -1 | -1 | 1 | 8 | 1 | .
COc1ccc(N2C(=O)c3ccccc3NC2c2ccc(NC(C)=O)cc2)c(OC)c1 (centres undefined) | -1 | -2 | -2 | 4 | 13 | 0 | .
Cc1cc(O)c(CN(C)C)c2c1C(=O)/C(=C/c1ccco1)O2 | -3 | -4 | 2 | 6 | 0 | -5 | .
Nc1c(C(=O)Nc2ccccc2F)sc2nc(Cc3ccccc3)cc(C(F)(F)F)c12 | -1 | 1 | 3 | -1 | 2 | 108* | 81*
OCc1cn(-c2ccccc2)nc1-c1ccc(-c2nn(-c3ccccc3)cc2CO)cc1 | 0 | -2 | 6 | 1 | -10 | 16* | 8
CCOc1ccc(C(=O)OCC(=O)Nc2cccnc2Cl)cc1OCC | . | 0 | . | 0 | 5 | -2 | .
O=C1c2cccc3c(N4CCCCC4)ccc(c23)C(=O)N1CCO | 4 | -4 | 3 | 2 | 2 | 47* | 33* | RORg counter=>40
Cc1cccnc1NC(=O)c1cc2ccccc2oc1=O | 1 | 1 | -1 | 0 | -2 | 43* | 7
SMILES | PP1 counter | PG9 binder | PP5 inh | KLK7 zymogen act | JMJD2C inh | NR1D1 modulator | NR1D1 mod conf | others
O=C(COc1ccc2c(-c3ccccc3)cc(=O)oc2c1)Nc1ccc(CN2CCOCC2)cc1 | -5 | 0 | 2 | -2 | -20 | -25 | .
COC(=O)c1cc(NC(=O)c2cccc(F)c2)cc(C(=O)OC)c1 | -2 | -2 | 2 | 0 | 2 | -2 | .
COc1ccc2cc(C#N)c(Nc3cccc(F)c3)nc2c1 | 0 | 1 | 2 | 0 | -6 | 55* | 42* | RORg counter=>40
CCOC(=O)c1oc2ccccc2c1NC(=O)COc1ccc(F)cc1 | -1 | . | 4 | . | 0 | 7 | .
CC1(C)S[C@@H]2C(NC(=O)[C@@H](N)c3ccc(O)cc3)C(=O)N2[C@H]1C(=O)O (some centres undefined) | . | . | . | . | . | -5 | .
CCN(CC(=O)NCc1ccc(Cl)cc1)C(=O)c1ccc2cc(OC)ccc2c1 | 2 | 1 | 3 | -1 | 0 | 105* | 102* | RORg counter=>40
COc1cccc(C2c3c(ncn(-c4ccccc4)c3=N)Oc3ccc4ccccc4c32)c1OC (centres undefined) | . | . | . | . | . | 0 | .
O=C(Nc1ccc(-c2nc3ccccc3s2)c(O)c1)C1=COCCO1 | -2 | -2 | -1 | -14 | 4 | 87* | 12
CCCCCc1ccc(OCCCC[n+]2ccccc2)c(CCCCC)c1 | 13 | . | -1 | . | ? | . | .
N#Cc1cccc(Cn2ccc3ccc(-c4ccc5ccn(Cc6cccc(C#N)c6)c5c4)cc32)c1 | . | . | . | -2 | . | 59* | 38* | RORg counter=2.5*
CC(=O)CC[C@H]1CC[C@]2(CCCN(C(=O)C3CCCCC3)C2)O1 | . | . | . | 0 | . | 7 | .
CCOc1cccc(/C=C(/C#N)c2nc3ccccc3[nH]2)c1OCC(=O)O | -1 | 0 | -1 | 0 | 0 | -6 | .
C[C@]12C=CC(=O)C=C1CCC1C2[C@@H](O)C[C@@]2(C)C1CC[C@]2(O)C(=O)CO (some centres undefined) | . | . | . | . | . | -5 | .
CCCCNC(=O)Cn1cnc2sc(C(=O)OCC)c(C)c2c1=O | 1 | 0 | 0 | 0 | 26 | 35* | 8
O=C(N/N=C/c1ccco1)c1cc(-c2ccccc2)n[nH]1 | 1 | -3 | 0 | 1 | 13 | 1 | .
